Assay results: PubChem BioAssay (NCATS)
Inconclusive results are not listed. Active and inactive are the calls of the source. Calls follow the shape of the full dose curve.

Assay: qHTS Assay for Lipid Storage Modulators (AID 1519); as to activity change, negative = inhibition: % is scaled to controls: 0 for no effect and ±100 for the full control effect
Settings: Drosophila S3 cells, BODIPY lipid droplet/cell ratio, laser cytometry, cells loaded with oleic acid
Source text: NIH Molecular Libraries Probe Production Centers Network [MLPCN]
NIH Chemical Genomics Center [NCGC]
Assay Submitter (PI): Beller, Mathias; Max-Planck-Institut fur Biophysikalische Chemie
NCGC Assay Overview: Storing lipids as a reservoir for energy or the anabolism of elementary metabolites is a common feature of probably all cells and is conserved from bacteria to humans. The universal cellular lipid storage organelle is the so-called lipid storage droplet (LD). Although ubiquitous, LDs share a simple structure composed of a hydrophobic core that harbors the storage lipids, which is shielded by a droplet-specific phospholipid monolayer to which proteins are attached. The current model of LD biogenesis involves an incorporation of the lipid core into the membrane leaflets of the endoplasmic reticulum (ER) followed by a subsequent budding-like maturation of a LD, which ultimately pinches off. Once released, LD volume can increase by localized lipogenesis or fusion of existing droplets. Storage lipids are re-mobilized enzymatically by lipase activity. Lipase regulation in the adipocyte is heavily studied and involves multiple components including catecholamine signaling, the LD-associated proteins Perilipin and comparative gene identification-58 (CGI-58) and at least two lipases named hormone sensitive lipase (HSL) and adipocyte triglyceride lipase (ATGL). LD regulation outside of the adipocyte is poorly understood and only few components are known. However, there is an urgent need to learn more about ectopic fat depots as mislocalized storage of lipids, for example in the liver or muscle, is an eminent health problem associated with insulin resistance or the metabolic syndrome. We developed a laser-scanning cytometer assay to enable 1,536-well screening and combined the results of the small molecules screen with an RNAi database based on lipid storage.
NCGC Assay Protocol Summary:
We dispensed 4 uL of cells at 1.25 x 10^6 cells/mL into LoBase Aurora COC 1,536-well plates (black walled, clear bottom) with a bottle-valve solenoid-based dispenser (Aurora) to obtain 5,000 cells/well. Triacsin C (Sigma-Aldrich T-4540), an inhibitor of long-chain fatty acyl CoA synthetase that blocks synthesis of triglycerides, was used as a positive control for lipid under-storage. A total of 23 nL of compound solution of different concentrations were transferred to the assay plates using a Kalypsys pin tool equipped with a 1,536-pin array containing 10-nL slotted pins (FP1S10, 0.457-mm diameter, 50.8 mm long; V&P Scientific). One microliter of oleic acid (400 uM) was added, and the plate was lidded with stainless steel rubber gasket lined lids containing pinholes. […] Fluorescence was detected by excitation of the fluorophores with a 488-nm laser on an Acumen Explorer (TTP Lab Tech). The total intensity in channel 1 (500-530 nm) reflected lipid droplet accumulation. […] The ratio of the total intensity in PMT channel 1 over total intensity of channel 3 was also calculated. Percent activity was computed relative to an internal control (100% inhibited lipid droplet deposition due to the presence of 20 uM Triacsin C), which was added to 32 wells/plate.

[1] = measured here: cell count channel max response
[2] = measured here: lipid channel max response

Row | SMILES | activity change, negative = inhibition (at 25.7 µM (top of the series)) | max response [1] | max response [2] | activity change, negative = inhibition (at 57.5 µM (top of the series))
1 | NS(=O)(=O)c1cc2c(cc1Cl)N[C@@H](CC1CCCC1)NS2(=O)=O | -0.977% (inactive) | 1.17% | 1.04% | –
2 | Cc1c(C)c2c(c(C)c1O)CC[C@@](C)(C(=O)O)O2 | 0.436% (inactive) | -15.9% | -17.6% | –
3 | CC[C@H]1NC(=O)c2cc(S(N)(=O)=O)c(Cl)cc2N1 | -1.77% (inactive) | 0.892% | -1.37% | –
4 | COc1cc(N[C@@H](C)CCCN)c2ncccc2c1 | -1.31% (inactive) | -0.938% | -2.77% | –
5 | C[C@@]12CC[C@@H]3c4ccc(O)cc4CC[C@H]3[C@H]1C[C@@H](O)[C@H]2O | -1.89% (inactive) | -5.07% | -7.07% | –
6 | C=C1C[C@@]23C[C@]1(O)CC[C@@H]2[C@]12C=C[C@@H](O)[C@](C)(C(=O)O1)[C@H]2[C@H]3C(=O)O | 1.67% (inactive) | 0.159% | 3.63% | –
7 | Nc1ncnc2nc(Cl)[nH]c12 | – | -7.94% | -3% | 2.56% (inactive)
8 | CC(CN(C)C)CN1c2ccccc2Sc2ccccc21 (configuration not stated) | – | -0.564% | 10.9% | 6.07% (inactive)
9 | CN(C)CC/C=C1/c2ccccc2COc2ccccc21 | – | 3.97% | 10.6% | 0.286% (inactive)
10 | CC(=O)OC1CC2C(C)(C)C(O)CC[C@@]2(C)C2CC[C@@]3(C)C(c4ccoc4)OC(=O)C4O[C@@]43[C@]12C (some centres not stated) | – | -2.48% | -4.24% | -1.7% (inactive)
11 | C/C=C(/C)C(=O)OC1C(OC(C)=O)[C@@]2(CO)C(O)C[C@@]3(C)C(=CCC4[C@@]5(C)CCC(OC6OC(C(=O)O)[C@@H](O[C@@H]7OC(CO)C(O)C(O)C7O)C(O)[C@H]6O[C@@H]6OC(CO)C(O)C(O)C6O)[C@](C)(CO)C5CC[C@@]43C)C2CC1(C)C (some centres not stated) | – | 18% | 28.7% | 9.44% (inactive)
12 | CC1(C)CC2C1CCC1(C)OC1CCC2(C)O (configuration not stated) | – | -0.415% | 2.87% | -2.16% (inactive)
13 | O=c1[nH]c(=O)c2nc(Br)n(C3OC(CO)C(O)C3O)c2[nH]1 (configuration not stated) | – | 5.7% | 13% | 6.72% (inactive)
14 | CN(C)CCc1c[nH]c2ccc(CC3COC(=O)N3)cc12 (configuration not stated) | – | -1.36% | 11.4% | 10.6% (inactive)
